{"source": "PubChem BioAssay (EPA / NIEHS)", "note": "Records with an inconclusive call do not appear. More than one record can exist for a structure, and the calls need not agree. Calls of active or inactive are those of the source. How the source made its calls: active means hit-call score of the fitted dose curve at least 0.9, where 1 is the maximum; inconclusive means response in the unintended direction; inactive means score below 0.9.", "data": [{"target": "Estrogen receptor (Homo sapiens) (UniProt P03372)", "sequence (P03372 whole entry, looked up)": "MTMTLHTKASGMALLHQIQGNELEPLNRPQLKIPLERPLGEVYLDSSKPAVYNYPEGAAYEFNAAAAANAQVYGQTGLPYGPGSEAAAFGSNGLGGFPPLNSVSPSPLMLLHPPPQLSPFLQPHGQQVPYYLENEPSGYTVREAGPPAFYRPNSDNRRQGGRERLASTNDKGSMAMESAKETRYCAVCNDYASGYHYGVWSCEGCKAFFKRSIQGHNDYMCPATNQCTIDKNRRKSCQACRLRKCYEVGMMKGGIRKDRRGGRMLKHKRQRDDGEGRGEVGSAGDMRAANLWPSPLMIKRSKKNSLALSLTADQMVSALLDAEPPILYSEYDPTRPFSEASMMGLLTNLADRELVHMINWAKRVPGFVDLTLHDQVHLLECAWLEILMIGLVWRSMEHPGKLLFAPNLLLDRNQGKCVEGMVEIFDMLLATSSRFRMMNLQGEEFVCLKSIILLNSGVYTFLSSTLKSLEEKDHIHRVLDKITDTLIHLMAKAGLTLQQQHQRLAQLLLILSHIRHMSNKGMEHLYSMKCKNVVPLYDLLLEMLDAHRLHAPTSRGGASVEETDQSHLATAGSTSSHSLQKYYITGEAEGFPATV", "experiment": "NVS_NR_hER: NovaScreen (NVS) Nuclear Receptor Binding Assay for human Estrogen Receptor (ER) (AID 2283348)", "procedure": "NVS_NR_hER is a biochemical, single-readout assay that uses extracted gene-proteins from MCF7 in a cell-free assay. Measurements were taken 18 hours after chemical dosing in a 96-well plate.NVS_NR_hER is one of one assay component(s) measured or calculated from the NVS_NR_hER assay. It is designed to make measurements of radioligand binding, a form of binding reporter, as detected with scintillation counting signals by Lysate-based radiodetection technology.Data from the assay component NVS_NR_hER was analyzed into 1 assay endpoint. This assay endpoint, NVS_NR_hER, was analyzed in the positive analysis fitting direction relative to DMSO as the negative control and baseline of activity. Using a type of binding reporter, loss-of-signal activity can be used to understand changes in the binding as they relate to the gene ESR1. Furthermore, this assay endpoint can be referred to as a primary readout, because the performed assay has only produced 1 assay endpoint. To generalize the intended target to other relatable targets, this assay endpoint is annotated to the nuclear receptor intended target family, where the subfamily is steroidal.\nBinding assays used specific radioligands (tritiated, iodinated) with non-radioactive competitive displacement ligands in agonist or antagonist protocols (as indicated) and various reference compounds and inhibitors to titrate specific binding to receptors and transporters. Most enzyme assays (CYPs, kinases, phosphatases, proteases, HDACs) used recombinant protein and specific substrates (fluorescence mostly, some colorimetric and radioactive) and inhibitors, followed by a biochemical separation of substrate and product. All assays for the biochemical HTS were initially run in duplicate at a single concentration (10 uM for CYP450 assays and 25 uM for all others). […] Each assay was run with positive and negative controls, and concurrent controls on every plate. The follow-up (secondary) screen tested active chemical-pairs in concentration series, as well as a few additional assays not tested in the primary screen, some selected negative inactives, and several cases re-run in the concentration series for confirmatory purposes.", "values": [{"molecule": "Oc1ccccc1Cc1ccccc1O", "outcome": "inactive"}, {"molecule": "CCCCCCCCCCCC(=O)N(C)CC(=O)O", "outcome": "inactive"}, {"molecule": "O=c1c(O)c(-c2ccc(O)cc2O)oc2cc(O)cc(O)c12", "AC50": "4.3 µM (active)"}, {"molecule": "C=CC(=O)OCC(C)OCC(C)OCC(C)OC(=O)C=C", "note": "(stereo not given)", "outcome": "inactive"}, {"molecule": "CC(=O)OCc1ccccc1", "outcome": "inactive"}, {"molecule": "CC(C)(c1ccccc1)c1ccc(Nc2ccc(C(C)(C)c3ccccc3)cc2)cc1", "outcome": "inactive"}, {"molecule": "CC(C)=CCCC(C)=CC#N", "outcome": "inactive"}, {"molecule": "CN(C)Cc1cc(CN(C)C)c(O)c(CN(C)C)c1", "outcome": "inactive"}, {"molecule": "CCCCC/C=C\\C/C=C\\CCCCCCCC(=O)O", "AC50": "25 µM (active)"}, {"molecule": "COc1ccc(-c2coc3cc(O)cc(O)c3c2=O)cc1", "AC50": "0.642 µM (active)"}, {"molecule": "Nc1ccc(O)c([N+](=O)[O-])c1", "outcome": "inactive"}, {"molecule": "O=C(Nc1ccccc1)c1cc(Cl)ccc1O", "outcome": "inactive"}, {"molecule": "O=S(=O)(O)c1ccc(Nc2nc(Nc3ccc(C=Cc4ccc(Nc5nc(Nc6ccc(S(=O)(=O)O)cc6)nc(N(CCO)CCO)n5)cc4S(=O)(=O)O)c(S(=O)(=O)O)c3)nc(N(CCO)CCO)n2)cc1", "outcome": "inactive"}, {"molecule": "CCCCCCCOC(=O)c1ccc(O)cc1", "AC50": "3.5 µM (active)"}, {"molecule": "CC(C)c1ccc(O)c(C(C)C)c1", "outcome": "inactive"}, {"molecule": "COC(OC)(C(=O)c1ccccc1)c1ccccc1", "AC50": "25 µM (active)", "outcome": "inactive"}, {"molecule": "Oc1ccc(/C=C/c2cc(O)cc(O)c2)cc1", "outcome": "inactive", "AC50": "2.52 µM (active)"}, {"molecule": "C=C1C[C@H]2[C@@H]3C=C(C)C4=CC(=O)CC[C@]4(C)[C@H]3CC[C@]2(C)[C@@]1(OC(C)=O)C(C)=O", "AC50": "0.0185 µM (active)"}, {"molecule": "CO[Si](C)(C)OC", "outcome": "inactive"}, {"molecule": "CCCCCCCCCCCCCCCCCCOS(=O)(=O)O", "outcome": "inactive"}, {"molecule": "N=C1C=CC(=C(c2ccc(N)cc2)c2ccc(N)cc2)C=C1", "outcome": "inactive"}, {"molecule": "CCCCCCCCCC[N+](C)(CCCCCCCCCC)CCC[Si](OC)(OC)OC", "outcome": "inactive"}, {"molecule": "CC(CCC(=O)O)(c1ccc(O)cc1)c1ccc(O)cc1", "AC50": "4.34 µM (active)"}, {"molecule": "Cc1cc(C)n(CO)n1", "outcome": "inactive"}, {"molecule": "N#Cc1ccc(C2CCCc3cncn32)cc1", "note": "(stereo not given)", "AC50": "4.33 µM (active)"}, {"molecule": "O=C(OCc1ccccc1)c1ccc(O)cc1", "AC50": "0.212 µM (active)"}, {"molecule": "C[Si](C)(C)N[Si](C)(C)C", "outcome": "inactive"}, {"molecule": "C=CC(=O)OCCCCCCOC(=O)C=C", "outcome": "inactive"}, {"molecule": "CCCCOC(=O)CCC(C)=O", "outcome": "inactive"}, {"molecule": "Oc1ccc(-c2ccccc2)c(Cl)c1", "outcome": "inactive"}, {"molecule": "c1ccc(Nc2cccc3ccccc23)cc1", "outcome": "inactive"}, {"molecule": "CCCCCCCCCCCCc1ccc(O)cc1", "AC50": "11 µM (active)"}, {"molecule": "N#Cc1ccc(C(c2ccc(C#N)cc2)n2cncn2)cc1", "outcome": "inactive"}]}]}
